{"source": "PubChem BioAssay (NCATS)", "note": "Values joined by “and” are separate entries in the source; they are usually repeats but may differ in a detail not shown here. Equal values may be shown once. Inconclusive results are not listed. Active and inactive are the calls of the source. The call rests on the fitted dose curve; in most records, active means well fitted activation curve with a large enough effect; inconclusive means small, poorly fitted or top-dose-only effect; inactive means no such curve, though single readings can be large or run the other way.", "data": [{"biological_target": "Cellular tumor antigen p53 (Homo sapiens) (UniProt P04637)", "sequence (P04637 whole entry, looked up)": "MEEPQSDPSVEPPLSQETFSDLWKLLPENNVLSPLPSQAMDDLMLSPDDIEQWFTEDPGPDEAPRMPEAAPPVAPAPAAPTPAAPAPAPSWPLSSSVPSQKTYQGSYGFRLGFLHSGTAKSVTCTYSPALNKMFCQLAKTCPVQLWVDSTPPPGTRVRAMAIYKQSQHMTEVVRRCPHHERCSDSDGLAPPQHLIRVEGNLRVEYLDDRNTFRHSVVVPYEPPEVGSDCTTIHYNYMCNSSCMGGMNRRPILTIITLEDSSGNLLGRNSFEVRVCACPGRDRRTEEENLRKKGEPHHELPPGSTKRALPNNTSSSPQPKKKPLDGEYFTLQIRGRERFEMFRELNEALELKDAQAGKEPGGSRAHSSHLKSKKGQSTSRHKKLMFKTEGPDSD", "test": "Primary qHTS for small molecule compounds that upregulate eGFP-tagged delta133p53alpha (in N-terminal) cells. (AID 2060322);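 further: series mostly up to about 56 µM; 0% = DMSO vehicle and 100% = reference activator; nearly all actives have a fitted effect of over 75% in size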", "conditions": "NCI-H358 eGFP-delta133p53alpha fluorescence, 24 h; activation: hits give high values", "summary_of_the_method": "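NCI-H358 cells pre-induced 24 h with 10 ng/ml doxycycline to express N-terminal eGFP-delta133p53alpha, then dosed 24 h at 37C without doxycycline; fixed, Hoechst-stained, GFP intensity by laser scanning cytometry, normalized to DMSO (0%) and 57.5 uM 5-azacytidine (100%).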", "values": [{"smiles": "CCOc1ccc(NC(C)=O)cc1", "activation": "7.53% (inactive)"}, {"smiles": "C#CC(C)(CC)OC(=O)c1ccccc1C(=O)O", "note": "(centres undefined)", "activation": "-11.9% (inactive)"}, {"smiles": "CC(C)C[C@H](NC(=O)CNC(=O)[C@H](Cc1ccc(O)cc1)NC(=O)[C@H](CO)NC(=O)[C@H](Cc1c[nH]c2ccccc12)NC(=O)[C@H](Cc1cnc[nH]1)NC(=O)[C@@H]1CCC(=O)N1)C(=O)N[C@@H](CCCN=C(N)N)C(=O)N1CCC[C@H]1C(=O)NCC(N)=O", "note": "(stereo in doubt)", "activation": "-1.69% (inactive)"}, {"smiles": "Cc1[nH]cnc1-c1ccc(Cl)cc1", "activation": "15.3% (inactive)"}, {"smiles": "Cc1noc(NS(=O)(=O)c2ccc(N)cc2)c1C", "activation": "9.21% (inactive) and -0.487% (inactive)"}, {"smiles": "C/C(=N/NC(=O)c1ccncc1)C(=O)O", "activation": "7.34% (inactive)"}, {"smiles": "Cc1nc(-c2ccc(Cl)cc2)oc1COC(C)(C)C(=O)O", "activation": "1.67% (inactive)"}, {"smiles": "CC(=O)Nc1ccc(/C=N/NC(N)=S)cc1", "activation": "-14.2% (inactive)"}, {"smiles": "CCN(CC)CCOC(=O)C(c1ccccc1)C1CCCCC1", "note": "(centres undefined)", "activation": "14.2% (inactive)"}, {"smiles": "Oc1c(Cl)cc(Cl)c(Cl)c1Cc1c(O)c(Cl)cc(Cl)c1Cl", "activation": "19.8% (inactive)"}, {"smiles": "COc1ccc(-c2cc(=O)c3c(O)cc(O[C@@H]4O[C@H](CO[C@@H]5O[C@@H](C)[C@H](O)[C@@H](O)[C@@H]5O)[C@@H](O)[C@H](O)[C@@H]4O)cc3o2)cc1O", "activation": "-19% (inactive)"}, {"smiles": "CCCC(=O)O[C@]1(C(=O)CC)CC[C@H]2[C@@H]3CCC4=CC(=O)CC[C@]4(C)[C@H]3[C@@H](O)C[C@@]21C", "activation": "-20.9% (inactive)"}, {"smiles": "CC(O)CCCCn1c(=O)c2c(ncn2C)n(C)c1=O", "note": "(centres undefined)", "activation": "-16.4% (inactive)"}, {"smiles": "CC(=O)CC(c1ccc([N+](=O)[O-])cc1)c1c(O)c2ccccc2oc1=O", "note": "(centres undefined)", "activation": "-10% (inactive)"}, {"smiles": "CN[C@H]1[C@@H](O)[C@@H]2O[C@@H]3O[C@H](C)CC(=O)[C@]3(O)O[C@@H]2[C@@H](NC)[C@H]1O", "activation": "-7.34% (inactive)"}, {"smiles": "C[C@]12C=CC(=O)C=C1[C@@H](F)C[C@@H]1[C@@H]2[C@@H](O)C[C@@]2(C)[C@H]1CC[C@]2(O)C(=O)CO", "activation": "7.53% (inactive)"}, {"smiles": "Cc1cc(=O)oc2cc(O[C@@H]3SC[C@@H](O)[C@H](O)[C@H]3O)ccc12", "activation": "23.2% (inactive)"}, {"smiles": "N#CC(=C1Nc2ccccc2S1)c1ccnc(OCc2ccc(CN3CCOCC3)cc2)n1", "activation": "-32.5% (inactive)"}, {"smiles": "C[N+]1(C)CCC(OC(=O)C(O)(c2ccccc2)C2CCCC2)C1", "note": "(centres undefined)", "activation": "7.34% (inactive)"}, {"smiles": "C=CCc1cc(OC)c(O)c(C(=O)NCCO)c1", "activation": "-4.18% (inactive) and -21% (inactive)"}, {"smiles": "COC(=O)/C=C(/C)N", "activation": "8.47% (inactive)"}, {"smiles": "CCOc1ncc(F)c(=O)[nH]1", "activation": "3.95% (inactive)"}, {"smiles": "COc1cc2c(cc1OC)C(=O)CC2", "activation": "-2.82% (inactive)"}, {"smiles": "CC(=O)N(c1onc(C)c1C)S(=O)(=O)c1ccc(N)cc1", "activation": "-0.565% (inactive)"}]}]}
